# Results as given in the supplement of paper PMC8699584.
# “And” between values parts separate entries of the source, which are not always exact repeats. Equal entries are not always repeated. Structures can show the parent of a compound that is named as a salt. ± gives the standard deviation of the averaged measurements.
# Key:
# Molm13 = test: cell viability relative to DMSO control (bortezomib = 0%); higher = less growth inhibition; conditions: 10 nM; 72 h
# How it was run: (§1)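 Using 384-well plates, a set of 679 approved and investigational compounds was tested once at 10 nM against acute myeloid leukemia cells (1000 cells per well in 50 µL) over 72 h, with the whole screen done in duplicate. Viability readout relied on CellTiter-Glo luminescence measured on an EnVision reader. For each plate, linear regression mapped values between positive-control-treated cells at 0% and DMSO-treated cells at 100%.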
# Mv4-11 = test: as above; conditions: 10 nM; 72 h
# How it was run: as §1
SMILES,cell viability (Molm13),cell viability (Mv4-11)
CCN(CC)CC(=O)Nc1c(C)cccc1C [Lidocaine Hydrochloride hydrate],111 ± 18%,113 ± 8.3%
O=c1cc(-c2ccc(O)cc2)oc2cc(O)c(O)c(O)c12 [Scutellarein],108 ± 3.9%,100 ± 5.4%
CONC(=O)c1ccccc1Nc1cc(Nc2cc(C)nn2C(C)C)ncc1Cl,105 ± 9.6%,105 ± 1.3%
C#Cc1cccc(Nc2ncnc3cc(OCCOC)c(OCCOC)cc23)c1 [Erlotinib],102 ± 6.9%,102 ± 10%
C[C@]1(O)C[C@@H](c2nc(-c3ccc4ccc(-c5ccccc5)nc4c3)c3c(N)nccn32)C1 [OSI-906 (Linsitinib)],118 ± 12%,116 ± 12%
NC(=O)c1ccc(NC(=O)NCc2cccc(C(=O)Nc3ccc4c(c3)CNCC4)c2)cc1,117 ± 25%,119 ± 19%
O=C(NCCCNc1nc(Nc2cccc(NC(=O)N3CCCC3)c2)ncc1I)c1cccs1,95.7 ± 9.5%,97.5 ± 5.3%
CN(C)C(=N)NC(=N)N [Metformin hydrochloride],104 ± 25%,90.48 ± 0.55%
CC(C)c1ccc2oc3nc(N)c(C(=O)O)cc3c(=O)c2c1 [Amlexanox],96.8 ± 11%,92.6 ± 2.2%
CCOC(=O)c1cnc2ccc(-c3cncc(NS(=O)(=O)c4ccccc4)c3)cn12,99.7 ± 8.9%,103 ± 14%
COc1cc2ncnc(Nc3ccc(F)c(Cl)c3)c2cc1OCCCN1CCOCC1 [Gefitinib (ZD1839)],110 ± 23%,116 ± 1.7%
CC(C)(C)[Si](C)(C)Oc1ccc2oc(=O)c3c(c2c1)CCCN3,108 ± 12%,108 ± 14%
Nc1ncnc2c1c(-c1cccc(OCc3ccccc3)c1)cn2C1CC(CN2CCCC2)C1 (stereo unspecified),103 ± 13%,96.5 ± 2.5%
CN(C)S(=O)(=O)c1ccc2c(c1)/C(=C/c1cc3c([nH]1)CCCC3)C(=O)N2,113 ± 3.4%,109 ± 1.4%
C[C@H](NC(=O)/C(C#N)=C/c1cccc(Br)n1)c1ccccc1,103 ± 0.31%,99.3 ± 5.6%
CNS(=O)(=O)C[C@H]1CC[C@H](N(C)c2[nH]cnc3nccc2-3)CC1 [Oclacitinib],96.5 ± 22%,107 ± 18%
CN1CC[C@H](c2c(O)cc(O)c3c(=O)cc(-c4ccccc4Cl)oc23)[C@H](O)C1 [Flavopiridol (Alvocidib) hydrochloride],113.8 ± 0.38%,100 ± 3.2%
NC(=O)c1ncn([C@@H]2O[C@H](CO)[C@@H](O)[C@H]2O)n1 [Ribavirin],98.7 ± 13%,106 ± 5.6%
COc1cc(-c2cc(-c3cccc(O)c3)cnc2N)cc(OC)c1OC,99.8 ± 14%,106 ± 6.8%
C[N+](C)(C)CC(=O)O [Betaine hydrochloride],86.4 ± 9.4%,101 ± 9.6%
CNC(=O)c1ccc(-c2cnc3ncc(Cc4ccc5ncccc5c4)n3n2)cc1F,109 ± 3.6%,108 ± 6.8%
CCC[C@H](NC(=O)/C(C#N)=C/c1cccc(Br)n1)c1ccccc1,132 ± 32%,115 ± 11%
O=C1NC(=O)/C(=C/c2ccc3nccc(-c4ccncc4)c3c2)S1,106% and 113%,103% and 115%
Cc1c(F)cc(C(=O)NC2CC2)cc1-c1ccc(C(=O)NCC(C)(C)C)cn1,92.1 ± 8%,118 ± 20%
NS(=O)(=O)c1ccc(Nc2nc(OCC3CCCCC3)c3[nH]cnc3n2)cc1,104 ± 34%,109 ± 13%
Cc1ccc(C(=O)N(CCCN)[C@@H](c2oc3cc(Cl)ccc3c(=O)c2Cc2ccccc2)C(C)C)cc1,2.68 ± 8.6%,-0.7 ± 5.9%

SMILES,cell viability (Molm13),cell viability (Mv4-11)
COc1cc2ncnc(Nc3cccc(Cl)c3)c2cc1OC,98.7 ± 14%,108 ± 7.1%
NC(=O)c1ccc(-c2nc(-c3ccccn3)c(-c3ccc4c(c3)OCO4)[nH]2)cc1,105 ± 16%,107 ± 20%
N#CC(=Cc1cc(Cl)cc(Cl)c1)c1cccnc1,116 ± 8.1%,108 ± 7.3%
COc1cc2c(Oc3ccc(NC(=O)C4(C(=O)Nc5ccc(F)cc5)CC4)cc3F)ccnc2cc1OCCCN1CCOCC1,14.3 ± 2.5%,15.8 ± 33%
CC(C)c1cnc(NC(=O)Cc2ccccc2)s1,92.8 ± 37%,98.7 ± 9.3%
COc1cc(N2CCN(C)CC2)ccc1Nc1nccc(-c2cn(C)c3cnccc23)n1,118 ± 3.1%,117 ± 7%
C=CCn1c(=O)c2cnc(Nc3ccc(N4CCN(C)CC4)cc3)nc2n1-c1cccc(C(C)(C)O)n1,93.6 ± 20%,95.2 ± 2.1%
CN1CCC(CNc2ccc3ncc(-c4cccc(OC(F)(F)F)c4)n3n2)CC1 [SGI-1776 free base],92.3 ± 5.5%,97.7 ± 14%
COc1cc2ncnc(Nc3ccc(F)c(Cl)c3)c2cc1NC(=O)/C=C/CN1CCCCC1,104 ± 3.3%,108 ± 1.3%
O=c1ccc2ccccc2o1 [Coumarin],114 ± 8%,114 ± 24%
Cc1ncc(CO)c(CO)c1O [Pyridoxine],95.3 ± 26%,114 ± 20%
CS(=O)(=O)c1cccc(CNc2nc(Nc3ccc4c(c3)CCC(=O)N4)ncc2C(F)(F)F)c1,98.44 ± 0.67%,101 ± 4.3%
O=C1NC(=O)/C(=C/c2ccc3c(c2)OC(F)(F)O3)S1,102 ± 18%,104 ± 34%
N#C/C(=C\c1ccc(O)c(O)c1)C(=O)Nc1ccccc1,106 ± 6.4%,115 ± 17%
Cc1ccc(S(=O)(=O)/C=C/C#N)cc1,87.5 ± 24%,98.8 ± 3.1%
O=c1cc(N2CCOCC2)oc2c1ccc1ccccc12,98.1% and 100%,103% and 110%
Cc1cncc2cccc(S(=O)(=O)N3CCCNC[C@@H]3C)c12 [(S)-H-1152 (hydrochloride)],100 ± 4.3%,101 ± 3%
NC(=O)c1ccc2nc(-c3ccc(Oc4ccc(Cl)cc4)cc3)[nH]c2c1,100 ± 13%,114 ± 6.3%
O=C1NC(=O)[C@@H](c2cn3c4c(cccc24)CCC3)[C@@H]1c1c[nH]c2ccccc12 [Tivantinib (ARQ 197)],105 ± 3.9%,115 ± 11%
C[C@@H](N)[C@H]1CC[C@H](C(=O)Nc2ccncc2)CC1,93.8% and 107%,100% and 112%
"CCCCCCCCCCCCC/C=C/[C@@H](O)[C@H](CO)N(C)C [N,N-Dimethylsphingosine]",108 ± 20%,115 ± 6.7%
CN(N=O)C(=O)N[C@@H](C=O)[C@@H](O)[C@H](O)[C@H](O)CO [Streptozocin],89.4 ± 24%,108 ± 4.5%
Cn1c(=O)n(-c2ccc(C(C)(C)C#N)cc2)c2c3cc(-c4cnc5ccccc5c4)ccc3ncc21,107 ± 2.7%,109 ± 15%
O=[N+]([O-])c1ccc(-c2nc(-c3ccc(F)cc3)c(-c3ccncc3)[nH]2)cc1,99.9 ± 5.5%,101 ± 5.5%
NC(=O)Nc1cc(-c2ccc(CN3CCOCC3)cc2)sc1C(N)=O,108 ± 30%,113 ± 6.3%
Cc1cc(F)c(Nc2ncnc3cc(OCc4ccccc4)ccc23)cc1O,103 ± 1.4%,118 ± 11%

SMILES,cell viability (Molm13),cell viability (Mv4-11)
CCc1cncnc1N1CCN(Cc2nc3ccc(C(F)(F)F)cc3[nH]2)CC1,106 ± 32%,116 ± 7.7%
C[C@H]1[C@H](C)CC[C@]2(C(=O)O)CC[C@]3(C)C(=CC[C@@H]4[C@@]5(C)C[C@@H](O)[C@H](O)[C@@](C)(CO)[C@@H]5CC[C@]43C)[C@H]12 [Asiatic acid],107 ± 22%,103 ± 4.2%
COc1ccc(CNC(=O)Nc2ncc([N+](=O)[O-])s2)cc1,107 ± 7.3%,114 ± 15%
CNC(=O)c1ccccc1Oc1nc(Nc2cc(OC)c(OC)c(OC)c2)ncc1Br,98.7 ± 26%,107 ± 11%
N#CC(c1ccnc(OCc2ccc(CN3CCOCC3)cc2)n1)c1nc2ccccc2s1 (stereo unspecified),107 ± 20%,109 ± 11%
C#Cc1cccc(Nc2ncnc3cc4c(cc23)OCCOCCOCCO4)c1 [Icotinib],93.2 ± 10%,97.5 ± 5.9%
O=C(c1ccc(/C=C/c2n[nH]c3ccccc23)cc1)N1CCNCC1,104 ± 4.2%,92.9 ± 17%
Cc1ccc(NC(=O)c2ccc(CN3CCN(C)CC3)cc2)cc1Nc1nccc(-c2cccnc2)n1 [Imatinib (mesylate)],111 ± 16%,121 ± 22%
Nc1nc(O)c2ncn(CCC(CO)CO)c2n1 [Penciclovir],111 ± 8%,104 ± 2.1%
COc1cc(-c2cc(-c3ccc(N4CCNCC4)cc3)cnc2C)cc(OC)c1OC,111 ± 5.7%,107 ± 3.6%
CN(C)C[C@@H]1CCn2cc(c3ccccc32)C2=C(C(=O)NC2=O)c2cn(c3ccccc23)CCO1 [Ruboxistaurin hydrochloride],90 ± 7.3%,101 ± 10%
Oc1cccc(Nc2ncc(F)c(Nc3cccc(O)c3)n2)c1,83 ± 15%,96.5 ± 16%
CCCCCN(CCCOC)C(=O)C(CCC(=O)O)NC(=O)c1ccc(Cl)c(Cl)c1 (stereo unspecified) [Loxiglumide],85.9 ± 4.4%,108 ± 3.1%
Cn1cc(C2=C(c3cn(CCCSC(=N)N)c4ccccc34)C(=O)NC2=O)c2ccccc21 [Bisindolylmaleimide IX (mesylate)],99.3 ± 4.7%,104 ± 12%
CNC(=O)c1cc(Oc2ccc(NC(=O)Nc3ccc(Cl)c(C(F)(F)F)c3)cc2)ccn1 [Sorafenib tosylate],63.1 ± 6.6%,69.2 ± 10%
COc1ccc(-c2cnc3c(-c4cccc5ncccc45)cnn3c2)cc1,103 ± 12%,103 ± 1.6%
CNC(=O)c1cccc(-c2ccc3c(N4CCOC[C@@H]4C)nc(N4CCOC[C@@H]4C)nc3n2)c1,83.69 ± 0.63%,98.5 ± 20%
O=c1[nH]c(C2CCCN2)nc2c1oc1ccc(Cl)cc12 (stereo unspecified),96.9 ± 13%,107 ± 3.5%
O=S(=O)(c1cccc2cnccc12)N1CCCNCC1 [Fasudil],109 ± 12%,104 ± 9.1%
CCCCCCCCCCCC(=O)NC[C@]1(C)CCC[C@]2(C)c3ccc(C(C)C)cc3CCC12 (stereo partly specified) [Lauric Acid Leelamide],93 ± 7.2%,104 ± 12%
Cc1cc(O)c2c(c1)C(=O)c1cc(O)cc(O)c1C2=O [Emodin],91.2 ± 7.2%,99.1 ± 2.6%
CCCS(=O)(=O)Nc1ccc(F)c(C(=O)c2c[nH]c3ncc(Cl)cc23)c1F,104 ± 8.2%,135 ± 12%
CCS(=O)(=O)N1CC(CC#N)(n2cc(-c3ncnc4[nH]ccc34)cn2)C1,122 ± 31%,105 ± 8.7%
O=C(O)c1ccc(Nc2ncc3c(n2)-c2ccc(Cl)cc2C(c2c(F)cccc2F)=NC3)cc1,107 ± 1.3%,107 ± 3.6%
N#Cc1c(Oc2ccc(F)c(NC(=O)Cc3cccc(C(F)(F)F)c3)c2)ccc2nc(NC(=O)C3CC3)sc12,105 ± 12%,114 ± 6.7%
Cc1cc(Nc2ncc(Cl)c(Nc3ccccc3S(=O)(=O)C(C)C)n2)c(OC(C)C)cc1C1CCNCC1 [LDK378(Ceritinib)],110 ± 4.9%,103.8 ± 0.72%
